From PubChem
VLA-4 antagonist: inhibitors of LDV-FITC binding to Mn2+-activated VLA-4, primary screen, Jurkat cells; Integrin alpha-4 (Homo sapiens), P13612; LDV-FITC binding with Mn2+, flow cytometry; 100% = Mn2+-driven binding gain fully reversed; inhibition, % at 10 µM (by protocol); 24,000 tested, 0.2% active; AID 529, 2006;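 active = inhibition above 50%; inconclusive = compound itself fluorescent, judged against control cell fluorescence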
Target sequence (P13612 whole entry, looked up): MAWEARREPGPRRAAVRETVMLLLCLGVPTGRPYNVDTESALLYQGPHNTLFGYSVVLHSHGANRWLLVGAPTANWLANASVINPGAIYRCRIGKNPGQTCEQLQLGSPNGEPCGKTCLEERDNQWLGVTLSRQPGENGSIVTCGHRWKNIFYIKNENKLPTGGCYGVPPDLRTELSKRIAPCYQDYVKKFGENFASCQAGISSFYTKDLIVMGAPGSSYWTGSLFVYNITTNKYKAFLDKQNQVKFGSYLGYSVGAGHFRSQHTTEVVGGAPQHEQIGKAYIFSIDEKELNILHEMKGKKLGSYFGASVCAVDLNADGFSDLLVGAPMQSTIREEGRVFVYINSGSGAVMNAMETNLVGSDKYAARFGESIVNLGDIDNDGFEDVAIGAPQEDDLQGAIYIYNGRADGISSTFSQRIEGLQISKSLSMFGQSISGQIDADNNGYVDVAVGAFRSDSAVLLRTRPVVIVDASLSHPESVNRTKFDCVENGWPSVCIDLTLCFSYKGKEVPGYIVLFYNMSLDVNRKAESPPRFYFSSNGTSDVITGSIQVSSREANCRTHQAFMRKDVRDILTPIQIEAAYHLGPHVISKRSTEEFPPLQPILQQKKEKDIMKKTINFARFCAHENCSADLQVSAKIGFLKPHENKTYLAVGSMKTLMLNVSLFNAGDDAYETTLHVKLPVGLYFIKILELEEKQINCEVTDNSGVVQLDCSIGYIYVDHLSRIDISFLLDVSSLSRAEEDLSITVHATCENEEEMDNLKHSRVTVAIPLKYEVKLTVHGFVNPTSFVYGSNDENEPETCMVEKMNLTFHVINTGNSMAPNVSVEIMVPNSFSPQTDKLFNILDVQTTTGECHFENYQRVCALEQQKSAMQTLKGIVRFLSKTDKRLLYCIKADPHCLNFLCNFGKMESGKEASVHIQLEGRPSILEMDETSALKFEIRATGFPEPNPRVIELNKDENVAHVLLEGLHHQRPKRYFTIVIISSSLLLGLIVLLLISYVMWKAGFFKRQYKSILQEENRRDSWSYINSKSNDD
FPRL1 binder: human FPRL1 ligands by binding competition, primary screen, cell-based, FPR counter-screen, flow cytometry; N-formyl peptide receptor 2 (Homo sapiens), P25090; FPRL1-expressing cells, fluorescent ligand binding inhibition; inhibition, % (concentration not given with the values); 24,000 tested, 0.3% active; AID 441, 2006
Autofluor Jurkat: compound autofluorescence on Jurkat cells, primary screen, artefact control for VLA-4 allosteric ligand project, cell-based, flow cytometry; hits give high values; 1 = vehicle-only cell background; fluorescence ratio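 (tested at 10 µM compound in the well)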; 24,000 tested, 0.61% active; AID 576, 2007;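 active = fluorescence ratio above 2.44, which is 1 plus 3 SD of all ratios; inconclusive = signal too bright to measure linearly, ratio around 10 or more; inactive = fluorescence ratio below 2.44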;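 note: green fluorescence of cells measured with 488 nm excitation and 530 nm emission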
FPR binder: human FPR ligands by binding competition, primary screen, cell-based, FPRL1 counter-screen, flow cytometry | fMet-Leu-Phe receptor (Homo sapiens), P21462 | FPR-expressing cells, fluorescent ligand binding | inhibition, % (concentration not given with the values) | 24,000 tested, 0.74% active | AID 440, 2006
VLA-4 allo ag: enhancers of LDV-FITC binding to VLA-4 integrin, primary screen, Jurkat cells, flow cytometry | Integrin alpha-4 (Homo sapiens), P13612 | activation, % at 10 µM (by protocol) | 24,000 tested, under 10 active | AID 528, 2006;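 active = fluorescent ligand binding to cells raised by more than 40% of the manganese-induced maximum; inconclusive = compound's own fluorescence above 85% of the ligand control signal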
A number is an active result. In the library only some 1.4% were active in any assay of this set; here they are far more common. Cut-off read from the data, not from the text of the source, unless noted: active = inhibition above about 30%; inconclusive = no clear call, values can overlap the other calls; inactive = below that.

`Cc1ccc(NC(=O)CC2Nc3ccccc3NC2=O)cc1Cl` (centres undefined) gave VLA-4 antagonist inconclusive, FPRL1 binder inactive, Autofluor Jurkat 6.72, FPR binder inactive and VLA-4 allo ag inconclusive.
Screening COc1ccc2c(C(=O)CN(C)C3CCCCC3)c[nH]c2c1 returned VLA-4 antagonist inconclusive, FPRL1 binder inactive, Autofluor Jurkat 6.7, FPR binder inactive and VLA-4 allo ag inconclusive.
For CCOC(=O)Cc1c(C)nc2c(-c3ccccc3)c(C)[nH]n2c1=O the results were FPRL1 binder inactive and FPR binder inactive.
`Cc1ccc(C2/C(=C(/O)c3ccc(Cl)cc3)C(=O)C(=O)N2CC2CCCO2)o1` (centres undefined) gave FPRL1 binder inactive and FPR binder 60.3.
`Cc1ccc(-n2nc3c(c2NC(=O)c2ccc(S(=O)(=O)N4CCOCC4)cc2)CSC3)c(C)c1` gave VLA-4 antagonist inactive, FPRL1 binder inactive, Autofluor Jurkat inactive, FPR binder inactive and VLA-4 allo ag inactive.
COc1ccc(C2C(C(=O)c3ccco3)=C(O)C(=O)N2Cc2cccnc2)cc1OC (centres undefined) was read as FPRL1 binder inactive and FPR binder 38.1.
`COc1cccc2sc(Nc3nnc(-c4ccccc4Cl)o3)nc12` gave VLA-4 antagonist 73, Autofluor Jurkat inactive and VLA-4 allo ag inactive.
COc1cc(NS(=O)(=O)c2ccc(Br)s2)cc(OC)c1 was read as VLA-4 antagonist inconclusive, FPRL1 binder inconclusive, Autofluor Jurkat 4.46, FPR binder inactive and VLA-4 allo ag inconclusive.
`CCOC(=O)c1cc2c(=O)n3cccc(C)c3nc2n(Cc2ccco2)c1=NC(=O)c1cccnc1` gave VLA-4 antagonist inconclusive, FPRL1 binder inactive, Autofluor Jurkat 5.5, FPR binder inactive and VLA-4 allo ag inconclusive.
`O=S(=O)(NCCc1ccccn1)c1cccs1` gave VLA-4 antagonist inactive, FPRL1 binder inactive, Autofluor Jurkat inactive, FPR binder inactive and VLA-4 allo ag inactive.
`CN(C)c1ccc(/C=c2\sc3nc(-c4ccccc4)nn3c2=O)cc1` gave VLA-4 antagonist inconclusive, Autofluor Jurkat 8.23 and VLA-4 allo ag inconclusive.
Screening COC(=O)c1[nH]c(C)c(/C(O)=C2\C(=O)C(=O)N(CCCN3CCOCC3)C2c2ccccn2)c1C (centres undefined) returned VLA-4 antagonist inactive, FPRL1 binder inactive, Autofluor Jurkat inactive, FPR binder 38.1 and VLA-4 allo ag inactive.
For Cc1ccc(/C(O)=C2\C(=O)C(=O)N(CCCN(C)C)C2c2ccccn2)cc1 (centres undefined) the results were VLA-4 antagonist inactive, FPRL1 binder inactive, Autofluor Jurkat inactive, FPR binder inactive and VLA-4 allo ag inactive.
Screening O=c1c2c(nc3c(-c4cccc5ccccc45)c[nH]n13)CCC2 returned FPRL1 binder inactive and FPR binder inactive.
For O=C(NC1CCCCC1)c1sc(=S)n2c1[nH]c(=O)c1ccccc12 the results were VLA-4 antagonist inconclusive, FPRL1 binder inactive, Autofluor Jurkat inactive, FPR binder 62.2 and VLA-4 allo ag inconclusive.
For CCn1c(Oc2ccc(Oc3ncc(Cl)cc3Cl)cc2)nc2c1c(=O)n(C)c(=O)n2C the results were VLA-4 antagonist inactive, FPRL1 binder inactive, Autofluor Jurkat inactive, FPR binder inactive and VLA-4 allo ag inactive.
For COc1cccc2cc(C(=O)C3=C(O)C(=O)N(Cc4ccco4)C3c3cccnc3)oc12 (centres undefined) the results were FPRL1 binder inactive and FPR binder 34.1.
`COC(=O)c1cccc(Oc2nc3c(c(=O)n(C)c(=O)n3C)n2C(C)C)c1` gave VLA-4 antagonist inactive, FPRL1 binder inactive, Autofluor Jurkat inactive, FPR binder inactive and VLA-4 allo ag inactive.
O=c1c2c(nc3c(-c4ccc(Cl)cc4)c[nH]n13)CCCC2 was read as FPRL1 binder inactive and FPR binder 70.6.
Screening CC1(C2(O)CC(c3ccccc3)ON2)CCCCC1 (centres undefined) returned VLA-4 antagonist inactive, FPRL1 binder inactive, Autofluor Jurkat inactive, FPR binder inactive and VLA-4 allo ag inactive.
